{"source": "the supplement of paper PMC13380429", "key": {"[1]": {"tested_on": "Vero E6 infected with SARS-CoV-2", "assay": "inhibition of SARS-CoV-2 cytopathic effect; higher = more antiviral protection, active = above 15", "details": "48 h"}, "[2]": {"tested_on": "Vero E6 infected with SARS-CoV-2", "assay": "morphology score (similarity to uninfected cells); higher = more like uninfected cells", "details": "24 h"}, "[3]": {"tested_on": "Vero E6 infected with SARS-CoV-2", "assay": "SARS-CoV-2 infection rate relative to infected DMSO; higher = more infection, active = 60 or less", "details": "24 h"}}}
{"smiles": "Nc1sc2c(c1C(=O)c1ccc(Cl)cc1)CCCC2", "values": [{"measurement": "inhibition of SARS-CoV-2 cytopathic effect", "setting": "[1]; 1 nM", "value": "-0.5% (inactive)"}, {"measurement": "inhibition of SARS-CoV-2 cytopathic effect", "setting": "[1]; 8.33 nM", "value": "3.31% (inactive)"}, {"measurement": "inhibition of SARS-CoV-2 cytopathic effect", "setting": "[1]; 100 nM", "value": "0.38% (inactive)"}]}
{"smiles": "CCc1cc(C(C)=O)c(O)cc1OCCCCCC(C)(C)c1nn[nH]n1", "values": [{"measurement": "inhibition of SARS-CoV-2 cytopathic effect", "setting": "[1]; 1 nM", "value": "-2.28% (inactive)"}, {"measurement": "inhibition of SARS-CoV-2 cytopathic effect", "setting": "[1]; 8.33 nM", "value": "0.23% (inactive)"}, {"measurement": "inhibition of SARS-CoV-2 cytopathic effect", "setting": "[1]; 100 nM", "value": "0.43% (inactive)"}]}
{"smiles": "CNC(=O)c1ccc2c(c1)CCO[C@H]2CCN1CCN(c2ccc(C(N)=O)cc2)CC1", "note": "(10 µM)", "values": [{"measurement": "morphology score", "setting": "[2]", "value": 0.0173}, {"measurement": "SARS-CoV-2 infection rate", "setting": "[3]", "value": "106% (inactive)"}]}
{"smiles": "COc1ccc(C2CC(c3c(O)cc(C)oc3=O)=NCCS2)c(OC)c1", "note": "(stereo not given) (10 µM)", "values": [{"measurement": "morphology score", "setting": "[2]", "value": 0.0127}, {"measurement": "SARS-CoV-2 infection rate", "setting": "[3]", "value": "101% (inactive)"}]}
{"smiles": "CCC1=C(C)CN(C(=O)NCCc2ccc(S(=O)(=O)NC(=O)N[C@H]3CC[C@H](C)CC3)cc2)C1=O", "note": "[glimepiride]", "values": [{"measurement": "inhibition of SARS-CoV-2 cytopathic effect", "setting": "[1]; 1 nM", "value": "-3.26% (inactive)"}, {"measurement": "inhibition of SARS-CoV-2 cytopathic effect", "setting": "[1]; 8.33 nM", "value": "-2.65% (inactive)"}, {"measurement": "inhibition of SARS-CoV-2 cytopathic effect", "setting": "[1]; 100 nM", "value": "-2.4% (inactive)"}]}
{"smiles": "Nc1nc2c(c(N3CCNCC3)n1)CCC1=C2[C@@H]2CCCC[C@@H]2O1", "values": [{"measurement": "inhibition of SARS-CoV-2 cytopathic effect", "setting": "[1]; 1 nM", "value": "1.61% (inactive)"}, {"measurement": "inhibition of SARS-CoV-2 cytopathic effect", "setting": "[1]; 8.33 nM", "value": "0.48% (inactive)"}, {"measurement": "inhibition of SARS-CoV-2 cytopathic effect", "setting": "[1]; 100 nM", "value": "1.56% (inactive)"}, {"measurement": "inhibition of SARS-CoV-2 cytopathic effect", "setting": "[1]; 833.33 nM", "value": "2.05% (inactive)"}, {"measurement": "inhibition of SARS-CoV-2 cytopathic effect", "setting": "[1]; 10000 nM", "value": "-2.01% (inactive)"}]}
{"smiles": "Fc1ccc(C(c2ccc(F)cc2)N2CCN(C/C=C/c3ccccc3)CC2)cc1", "note": "[flunarizine]", "values": [{"measurement": "inhibition of SARS-CoV-2 cytopathic effect", "setting": "[1]; 1 nM", "value": "-1.77% (inactive)"}, {"measurement": "inhibition of SARS-CoV-2 cytopathic effect", "setting": "[1]; 8.33 nM", "value": "-0.01% (inactive)"}, {"measurement": "inhibition of SARS-CoV-2 cytopathic effect", "setting": "[1]; 100 nM", "value": "-1.97% (inactive)"}, {"measurement": "inhibition of SARS-CoV-2 cytopathic effect", "setting": "[1]; 833.33 nM", "value": "-2.17% (inactive)"}, {"measurement": "inhibition of SARS-CoV-2 cytopathic effect", "setting": "[1]; 10000 nM", "value": "-3.88% (inactive)"}]}
{"smiles": "C[C@@H](O[C@H]1OCCN(Cc2nn(P(=O)(O)O)c(=O)[nH]2)[C@H]1c1ccc(F)cc1)c1cc(C(F)(F)F)cc(C(F)(F)F)c1", "note": "[fosaprepitant-dimeglumine]", "values": [{"measurement": "inhibition of SARS-CoV-2 cytopathic effect", "setting": "[1]; 1 nM", "value": "-0.45% (inactive)"}, {"measurement": "inhibition of SARS-CoV-2 cytopathic effect", "setting": "[1]; 8.33 nM", "value": "3.23% (inactive)"}, {"measurement": "inhibition of SARS-CoV-2 cytopathic effect", "setting": "[1]; 100 nM", "value": "1% (inactive)"}, {"measurement": "inhibition of SARS-CoV-2 cytopathic effect", "setting": "[1]; 833.33 nM", "value": "-0.01% (inactive)"}, {"measurement": "inhibition of SARS-CoV-2 cytopathic effect", "setting": "[1]; 10000 nM", "value": "-0.52% (inactive)"}]}
{"smiles": "COc1cc(OC)cc(-c2ccc3c(-c4ccc(F)cc4)n[nH]c3n2)c1", "values": [{"measurement": "inhibition of SARS-CoV-2 cytopathic effect", "setting": "[1]; 1 nM", "value": "12% (inactive)"}, {"measurement": "inhibition of SARS-CoV-2 cytopathic effect", "setting": "[1]; 8.33 nM", "value": "-1.07% (inactive)"}, {"measurement": "inhibition of SARS-CoV-2 cytopathic effect", "setting": "[1]; 100 nM", "value": "2.95% (inactive)"}, {"measurement": "inhibition of SARS-CoV-2 cytopathic effect", "setting": "[1]; 833.33 nM", "value": "1.46% (inactive)"}, {"measurement": "inhibition of SARS-CoV-2 cytopathic effect", "setting": "[1]; 10000 nM", "value": "-0.11% (inactive)"}]}
{"smiles": "O=C(O)c1cccnc1C(=O)O", "note": "[quinolinic-acid] (10 µM)", "values": [{"measurement": "morphology score", "setting": "[2]", "value": 0.107}, {"measurement": "SARS-CoV-2 infection rate", "setting": "[3]", "value": "108% (inactive)"}]}
{"smiles": "O=c1nc2ccccc2c2n1CC(CN1CCN(c3ccccc3)CC1)N2", "note": "(stereo not given) (10 µM)", "values": [{"measurement": "morphology score", "setting": "[2]", "value": 0.221}, {"measurement": "SARS-CoV-2 infection rate", "setting": "[3]", "value": "93% (inactive)"}]}
{"smiles": "CN1C(C)(C)CCCC1(C)C", "note": "[pempidine] (10 µM)", "values": [{"measurement": "morphology score", "setting": "[2]", "value": 0.0949}, {"measurement": "SARS-CoV-2 infection rate", "setting": "[3]", "value": "96% (inactive)"}]}
{"smiles": "C[C@H](CCC(=O)O)[C@H]1CC[C@H]2[C@@H]3[C@@H](O)C[C@@H]4C[C@H](O)CC[C@]4(C)[C@H]3CC[C@]12C", "note": "[ursodiol]", "values": [{"measurement": "inhibition of SARS-CoV-2 cytopathic effect", "setting": "[1]; 1 nM", "value": "0.455% (inactive)"}, {"measurement": "inhibition of SARS-CoV-2 cytopathic effect", "setting": "[1]; 8.33 nM", "value": "1.77% (inactive)"}, {"measurement": "inhibition of SARS-CoV-2 cytopathic effect", "setting": "[1]; 100 nM", "value": "3.56% (inactive)"}, {"measurement": "inhibition of SARS-CoV-2 cytopathic effect", "setting": "[1]; 833.33 nM", "value": "1.38% (inactive)"}, {"measurement": "inhibition of SARS-CoV-2 cytopathic effect", "setting": "[1]; 10000 nM", "value": "0.145% (inactive)"}]}
{"smiles": "CNC(=O)CN1CCC(Oc2cc3c(Nc4cccc(Cl)c4F)ncnc3cc2OC)CC1", "note": "(0.833333 µM)", "values": [{"measurement": "morphology score", "setting": "[2]", "value": -0.193}, {"measurement": "SARS-CoV-2 infection rate", "setting": "[3]", "value": "107% (inactive)"}]}
{"smiles": "COc1ccc2c(c1)CN(C)CC2c1ccc(Cl)c(Cl)c1", "note": "(stereo not given) [diclofensine] (10 µM)", "values": [{"measurement": "morphology score", "setting": "[2]", "value": 0.0249}, {"measurement": "SARS-CoV-2 infection rate", "setting": "[3]", "value": "106% (inactive)"}]}
{"smiles": "CCS(=O)(=O)Nc1ccc2c(c1)/C(=C(/Nc1ccc(CN3CCCCC3)cc1)c1ccccc1)C(=O)N2", "note": "[hesperadin]", "values": [{"measurement": "inhibition of SARS-CoV-2 cytopathic effect", "setting": "[1]; 1 nM", "value": "1.74% (inactive)"}, {"measurement": "inhibition of SARS-CoV-2 cytopathic effect", "setting": "[1]; 8.33 nM", "value": "3.12% (inactive)"}, {"measurement": "inhibition of SARS-CoV-2 cytopathic effect", "setting": "[1]; 100 nM", "value": "0.27% (inactive)"}, {"measurement": "inhibition of SARS-CoV-2 cytopathic effect", "setting": "[1]; 833.33 nM", "value": "-9.14% (inactive)"}, {"measurement": "inhibition of SARS-CoV-2 cytopathic effect", "setting": "[1]; 10000 nM", "value": "-10.5% (inactive)"}]}
{"smiles": "CC(=O)NO", "note": "[acetohydroxamic-acid]", "values": [{"measurement": "inhibition of SARS-CoV-2 cytopathic effect", "setting": "[1]; 1 nM", "value": "4.31% (inactive)"}, {"measurement": "inhibition of SARS-CoV-2 cytopathic effect", "setting": "[1]; 8.33 nM", "value": "3.09% (inactive)"}, {"measurement": "inhibition of SARS-CoV-2 cytopathic effect", "setting": "[1]; 100 nM", "value": "-3.04% (inactive)"}, {"measurement": "inhibition of SARS-CoV-2 cytopathic effect", "setting": "[1]; 833.33 nM", "value": "2.55% (inactive)"}, {"measurement": "inhibition of SARS-CoV-2 cytopathic effect", "setting": "[1]; 10000 nM", "value": "3.32% (inactive)"}]}
{"smiles": "CC(C)(Oc1ccc(Cl)cc1)C(=O)N1CSCC1C(=O)O", "note": "(stereo not given) [timofibrate]", "values": [{"measurement": "inhibition of SARS-CoV-2 cytopathic effect", "setting": "[1]; 1 nM", "value": "1.85% (inactive)"}, {"measurement": "inhibition of SARS-CoV-2 cytopathic effect", "setting": "[1]; 8.33 nM", "value": "4.22% (inactive)"}, {"measurement": "inhibition of SARS-CoV-2 cytopathic effect", "setting": "[1]; 100 nM", "value": "2.73% (inactive)"}, {"measurement": "inhibition of SARS-CoV-2 cytopathic effect", "setting": "[1]; 833.33 nM", "value": "-9.25% (inactive)"}, {"measurement": "inhibition of SARS-CoV-2 cytopathic effect", "setting": "[1]; 10000 nM", "value": "3.42% (inactive)"}]}
{"smiles": "OCc1ccc(O[C@@H]2O[C@H](CO)[C@@H](O)[C@H](O)[C@H]2O)cc1", "note": "[gastrodin]", "values": [{"measurement": "inhibition of SARS-CoV-2 cytopathic effect", "setting": "[1]; 1 nM", "value": "-0.38% (inactive)"}, {"measurement": "inhibition of SARS-CoV-2 cytopathic effect", "setting": "[1]; 8.33 nM", "value": "-2.3% (inactive)"}, {"measurement": "inhibition of SARS-CoV-2 cytopathic effect", "setting": "[1]; 100 nM", "value": "-2.66% (inactive)"}, {"measurement": "inhibition of SARS-CoV-2 cytopathic effect", "setting": "[1]; 833.33 nM", "value": "-2.37% (inactive)"}, {"measurement": "inhibition of SARS-CoV-2 cytopathic effect", "setting": "[1]; 10000 nM", "value": "-4.3% (inactive)"}]}
{"smiles": "O=C(NCCN1CCN(c2ncccn2)CC1)C12CC3CC(CC(C3)C1)C2", "note": "[adatanserin] (10 µM)", "values": [{"measurement": "morphology score", "setting": "[2]", "value": 0.159}, {"measurement": "SARS-CoV-2 infection rate", "setting": "[3]", "value": "109% (inactive)"}]}
